These entries were drawn from the full list. The true hit rate is not given. Values without a mark were called inactive.
B1: il10ra_site1_sap_24_mot_HHH_b1_02665_000000293_0001_1_18_H_._HHH_b2_00244_0001_0000100001_0000001_0_0001_af2pred_0001 (protein)
chain: SSSSDSRELIRLLRRALELLNDGNPEEAEKLLERAQEIAEEANSLNLRVVIEFVLEQVEQHSSSS
B2: il10ra_site1_normal_mot_HHH_b2_08265_af2_000000206_0001_22_38_H_._HHH_b2_05887_0001_0000200025_0000002_0 (protein)
chain: SSSSSDEEEVEELTREIERLLEEGDLEEAARLIQELLRVAYENKDQEAIQLAWELAQLAKSSSSS
B3: il10ra_site1_normal_mot_HHH_b2_08186_000000021_0001_43_56_H_._HHH_b1_08707_0001_0000400035_0000001_0 (protein)
chain: SSSSSDIEELLEEAERLAEEGNPEEALRLLQEALRLIFENQDEELLQELWEVLRLVARLSSSSSS
B4: il10ra_site1_sap_8_mot_HHH_b1_06348_000000162_0001_1_15_H_._HHH_b1_06922_0001_0000100010_0000001_0_0001_af2pred_0001 (protein)
chain: SSSSSEAEKALRWFLRAVEELLKRGNPEAAKLALRDARFAAKFLNDEEIEERLEELEKLLDSSSS
B5: il10ra_site1_sap_18_mot_HHH_b1_04818_af2_000000063_0001_42_55_H_._HHH_b1_04225_af2_0002_0000100001_0000002_0_0001 (protein)
chain: SSSSDETEEVAELMREAVELDHNGDKEEAERVAREALELAEQLNNDVLRIQAEYLEKLIGSSSSS
B6: il10ra_site1_sap_17_mot_HHH_b2_03328_af2_000000127_0001_1_19_H_._HHH_b1_04993_0001_0000100008_0000001_0_0001 (protein)
chain: SSSSSIRERIIRLLYRALRLAAEGNPEEAERLIEEAHELAEELGDPELERYIRILLHFVRSSSSS
B7: il10ra_site1_sap_16_mot_HHH_b2_04251_af2_000000037_0001_42_56_H_._HHH_b1_07004_0001_0000200017_0000001_0_0001 (protein)
chain: SSSSDVRERAARVAIEVLRIAFQQSDPEALRAVWELFRRIIEEGDPELLEELEQLLEELRSSSSS
B8: il10ra_site1_sap_30_mot_HHH_b2_02053_af2_000000006_0001_3_19_H_._HHH_b2_06177_0001_0000100006_0000002_0_0001_af2pred_dldesign_0_af2pred (protein)
chain: SPEIEAIRALLKENLSLACAALAKLLAESGNQEDIALARELARLLFEDPERAKELAEKLLAELAK
B9: il10ra_site1_normal_mot_8756ee2cf497b5429c717dfc0c0bcfd6_0001_000000186_0001_1_13_H_._HHH_b1_07372_0001_0000100003_0000001_1 (protein)
chain: SSSSSEEAREVYELIRRAAELHRNGNPEEAEEVLKEAEELAREANNDVLLFQIEYLLRHIGSSSS
B10: il10ra_site1_sap_16_mot_HHH_b1_00992_000000182_0001_23_40_H_._HHH_b1_02295_af2_0001_0000300017_0000001_0_0001 (protein)
chain: SEQVREIEELLKRNVEQAIAALAHLLAKSGDPELLRLAKELSRLMFQNPEEARKLVEEILEELKK
B11: il10ra_site1_normal_mot_HHH_b2_03220_af2_000000223_0001_23_40_H_._HHH_b1_05042_0001_0000100015_0000001_0 (protein)
chain: SSSSSRELSEEAWELLREILELIYEGDEERAQELLREVEEIAEEANSFALEYTVRILKEQLSSSS
B12: il10ra_site1_sap_22_mot_690a356816548de866c59e88e666ab0a_0001_1_af2_000000025_0001_1_13_H_._HHH_b1_01796_af2_0001_0000400019_0000001_0_0001_af2pred_0001 (protein)
chain: SSSSDIAEADARQAFKLLEIAHEQNDEELLERALELLEYLARLSNDPEAERLLEEAEKLVGSSSS
B13: il10ra_site1_normal_mot_HHH_b1_01082_af2_000000031_0001_3_19_H_._HHH_b1_06064_0001_0000200007_0000001_0 (protein)
chain: SSSSSYEEVKKLIERIVELLRRGDHEEAEKLIRELEELAEELNNPSLRFVVRLLEEVLERLSSSS
B14: il10ra_site1_sap_17_mot_HHH_b1_03763_000000209_0001_22_38_H_._HHH_b1_06016_0001_0000500017_0000001_0_0001 (protein)
chain: SSSSDDDEELLEAALRIAEQALEAGDPESARLILLAAARIAEELGNEELLEEIRRLLEEIRSSSS
B15: il10ra_site1_normal_mot_HHH_b2_04131_000000071_0001_1_16_H_._HHH_b2_02423_af2_0001_0000200002_0000002_0 (protein)
chain: SSSSSSDEELQRLLHELLRLYLKGDPRVEEVAEELRELAEELNNEVARFIVEAVERRLSSSSSSS
B16: il10ra_site1_sap_21_mot_HHH_b1_05126_000000010_0001_38_52_H_._HHH_b2_05985_af2_0001_0000600013_0000001_1_0001 (protein)
chain: SSSSDLEEEIEKLLEELEELIKEGDRERITELALKIVKLIYEAKNAELLRRLWELVKAFYSSSSS
B17: il10ra_site1_normal_mot_HHH_b1_04771_000000013_0001_40_56_H_._HHH_b1_06413_0001_0000200008_0000001_0 (protein)
chain: SSSSDLDERVSRLSQEVFRLALRGNPEEAEKVVEEAIELAEEANNERALRVLRDLEQVLESSSSS
B18: il10ra_site1_normal_mot_HHH_b1_02997_000000220_0001_39_52_H_._HHH_b1_04476_0001_0000500018_0000001_0_af2pred_dldesign_0_af2pred (protein)
chain: SSSSSSSNEEVVALLRRAMEEPDPEEAKRLAEEALRLAQANNNEILAHTAQLLLEQLESSSSSSS
B19: il10ra_site1_sap_25_mot_HHH_b2_05761_af2_000000185_0001_1_18_H_._HHH_b1_05595_af2_0001_0000200006_0000001_0_0001 (protein)
chain: SSSSDEDERYVELSLRFAEWLLKEGDPEAAKRILEAAREIAERANNEELREELEELLEKIGSSSS
B20: il10ra_site1_normal_mot_3af0db62db2b275566dae2e03bf881fa_0001_000000003_0001_37_50_H_._HHH_b2_06527_0001_0000300018_0000001_0_af2pred_0001 (protein)
chain: SSSSSSDLEQQVRAAIWFAKNIHNPTVRRKALEFALKIAEEINNEELVEEIRELLEQVNSSSSSS
B21: il10ra_site1_normal_mot_3c6ad1a4bc7d4f5cf55cee527202d42a_0001_000000108_0001_32_49_H_._HHH_b2_03602_af2_0001_0000600008_0000001_0_af2pred_dldesign_0_af2pred (protein)
chain: SSSSSDKEYYDALVKYYKEALALGKPEAAEKIALKGAEMRLEGKSLEEFEEKAKEILEEESSSSS
B22: il10ra_site1_sap_23_mot_39ab2cb694c8b9c1dc7e65c0d672c93e_0001_000000036_0001_53_65_H_._HHH_b1_07337_0001_0000100009_0000001_0_0001 (protein)
chain: SSSSDEEYKEVKRLIEEIAEALRNNDEELVRELLEELRELAEEINNPAAEFSLRILEEALNSSSS
B23: il10ra_site1_normal_mot_HHH_b2_00277_af2_000000172_0001_1_17_H_._HHH_eva_0065_0002_0000400034_0000001_0 (protein)
chain: DPEKEKLEEEIREVLERFEKGKIDPEEAKELLSRLAFKAARLGDDEAVELAIRAYAAIHQAEQRS
B24: il10ra_site1_normal_mot_HHH_b2_00033_000000036_0001_41_54_H_._HHH_b1_08598_0001_0000300016_0000002_0 (protein)
chain: SSSSSSSDFQELALRALRLLIKRNDKELFQELWRLVKEIAEHGDPELREELEEFLEEISSSSSSS
B25: il10ra_site1_sap_19_mot_2fa031a62b9321f410fa37cb4b35ac9e_0001_af2_000000160_0001_1_14_H_._HHH_b2_08251_af2_0001_0000200005_0000002_0_0001 (protein)
chain: SSSSSDQEEAVELSLEAFRLALRGDPEEARRVLEEALELAEEAGDERMAKVIRDMLRALSSSSSS
B26: il10ra_site1_normal_mot_HHH_b2_00475_000000107_0001_44_57_H_._HHH_b2_01638_af2_0001_0000200008_0000002_0 (protein)
chain: SSSSEEEQRVAELLFRALRLLAEGNPEEAEKVVEEAQKLAEENNDEELRKYVEILRHFIESHSSS
B27: il10ra_site1_sap_16_mot_8756ee2cf497b5429c717dfc0c0bcfd6_0001_000000186_0001_1_13_H_._HHH_b1_03338_0001_0000100002_0000003_0_0001 (protein)
chain: SSSSTLEWSVKFMLEIVEELLERGDKEKAEHLLEALLRHLKEAGDPELLREVEELLEEVRKSSSS
B28: il10ra_site1_normal_mot_HHH_b2_02116_af2_000000165_0001_41_55_H_._HHH_b1_06457_0001_0000100001_0000001_0 (protein)
chain: SSSDHERAVELLLRAAEIAFERGNPHQARAAIRLAREIAERINDEELEELVEEVERRLEESSSSS
B29: il10ra_site1_sap_14_mot_HHH_b1_08411_af2_000000053_0001_1_20_H_._HHH_b1_08108_0001_0000200028_0000001_0_0001 (protein)
chain: SSSSSSDEYREAYELIEEAFHIEDEEEARELLEEAKELAERAGNWALRFAIQLLLEDLSSSSSSS
B30: il10ra_site1_sap_24_mot_HHH_b1_06912_af2_000000235_0001_1_15_H_._HHH_b1_04651_0001_0000100003_0000001_0_0001 (protein)
chain: SSSSDQELYRKVEELIEEAIELQRRGNPEEARRLLEELLEELEELNNPNMLYNVRHLLKAISSSS
B31: il10ra_site1_sap_19_mot_HHH_b1_05021_af2_000000167_0001_42_56_H_._HHH_b1_02196_0001_0000400015_0000002_0_0001 (protein)
chain: SSSSDAEEYLREVAVELLELFREGDPEKAEELLEEAREFLEEKGNRELVRMIEFQFRASEWSSSS
B32: il10ra_site1_normal_mot_HHH_b1_02397_af2_000000085_0001_39_57_H_._HHH_b1_03194_0001_0000100004_0000002_0 (protein)
chain: SSSSSSDVEELLERLEELLEEGNHEEAARLLQEALRHAFRNSDPELLKELHEFAKRLASSSSSSS
B33: il10ra_site1_sap_15_mot_HHH_b1_03531_000000273_0001_41_54_H_._HHH_b2_00993_0001_0000200012_0000001_0_0001_af2pred_0001 (protein)
chain: SSSSTEEEIRELLEEVEELIERGNNHEAAKLLKKLAELISELNNDELLKELRELAQLVIRVSSSS
B34: il10ra_site1_normal_mot_HHH_b1_06789_af2_000000041_0001_1_20_H_._HHH_b2_03029_0001_0000300011_0000002_0 (protein)
chain: SSSSSAEYLVRQALKAAKRLYEQGDPERAKEAIEIAENLARNANNPELEKLVEEFAEELENSSSS
B35: il10ra_site1_normal_mot_HHH_b2_00033_000000036_0001_41_54_H_._HHH_b1_00990_0001_0000100001_0000001_0 (protein)
chain: SSSDETEEASELAAEAIRLAIRLGDEEIFQELWELFKLVIREGDPEVTERLEELLEELRERSSSS
B36: il10ra_site1_sap_20_mot_HHH_b1_02766_af2_000000078_0001_42_56_H_._HHH_b2_04892_0001_0001000047_0000001_0_0001 (protein)
chain: SSSSDELSEEAMKLIERASELDQNGNPEEAKEVLERAEELAEEAGNRVLAWNIRFLLRRLSSSSS
B37: il10ra_site1_sap_22_mot_HHH_b2_03328_af2_000000127_0001_1_19_H_._HHH_b1_06177_0001_0000200023_0000001_0_0001 (protein)
chain: SSSSTQELYELLRRIVELDHKGNLEEAERLLEELEELARERNDPNIRMQVEFLEEIIRRNLSSSS

Target: il10ra, Q13651
Sequence (Q13651 whole entry): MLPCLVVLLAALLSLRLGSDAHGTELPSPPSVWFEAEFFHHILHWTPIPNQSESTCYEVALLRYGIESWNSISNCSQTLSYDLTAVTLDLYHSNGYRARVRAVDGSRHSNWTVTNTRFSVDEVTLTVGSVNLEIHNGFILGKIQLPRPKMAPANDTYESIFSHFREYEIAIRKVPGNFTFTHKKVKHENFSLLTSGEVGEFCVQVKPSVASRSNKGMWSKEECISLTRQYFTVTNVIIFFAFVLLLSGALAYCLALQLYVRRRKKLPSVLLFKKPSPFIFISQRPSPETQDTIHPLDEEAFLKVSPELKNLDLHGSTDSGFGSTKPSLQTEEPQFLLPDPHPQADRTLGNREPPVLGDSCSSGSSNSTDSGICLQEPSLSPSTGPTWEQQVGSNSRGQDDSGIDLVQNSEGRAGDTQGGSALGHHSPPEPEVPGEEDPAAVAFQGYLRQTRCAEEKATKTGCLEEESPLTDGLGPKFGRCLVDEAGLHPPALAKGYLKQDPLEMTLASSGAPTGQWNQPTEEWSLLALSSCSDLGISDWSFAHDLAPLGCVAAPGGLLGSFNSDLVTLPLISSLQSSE
Assay: yeast display titration

Row | Binder | apparent Kd
1 | B1 | no binding seen
2 | B2 | no binding seen
3 | B3 | no binding seen
4 | B4 | no binding seen
5 | B5 | no binding seen
6 | B6 | no binding seen
7 | B7 | no binding seen
8 | B8 | no binding seen
9 | B9 | no binding seen
10 | B10 | no binding seen
11 | B11 | no binding seen
12 | B12 | no binding seen
13 | B13 | no binding seen
14 | B14 | no binding seen
15 | B15 | no binding seen
16 | B16 | no binding seen
17 | B17 | no binding seen
18 | B18 | no binding seen
19 | B19 | no binding seen

Row | Binder | apparent Kd
20 | B20 | no binding seen
21 | B21 | no binding seen
22 | B22 | no binding seen
23 | B23 | no binding seen
24 | B24 | no binding seen
25 | B25 | no binding seen
26 | B26 | no binding seen
27 | B27 | no binding seen
28 | B28 | no binding seen
29 | B29 | no binding seen
30 | B30 | no binding seen
31 | B31 | no binding seen
32 | B32 | no binding seen
33 | B33 | no binding seen
34 | B34 | no binding seen
35 | B35 | no binding seen
36 | B36 | no binding seen
37 | B37 | > 1760 nM
